High-throughput results as filed in PubChem BioAssay.
Hits are enriched below; roughly 1.2% of the tested compounds scored in any of these assays.
S1P2 blocker: antagonists of human S1P2 receptor; 97,000 compounds, 0.21% hits; inhibition, % at 5 µM; O95136; cell-based S1P2 antagonist assay, inhibition at 5 uM; in the data active = inhibition above about 45%;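 also: CRE beta-lactamase reporter cells expressing human S1P2 stimulated with S1P; 0% = agonist at EC80 alone and 100% = agonist plus reference antagonist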
GALR2 antag: antagonists of human galanin receptor 2 (GALR2); O43603; GALR2-expressing cells, antagonist mode; inhibition, % at 4 µM; 140,000 compounds, 0.39% hits;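 also: cells stimulated with galanin 1-16 at roughly its EC80; 0% = agonist challenge control and 100% = basal control without agonist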
Target sequence (O43603 whole entry, looked up): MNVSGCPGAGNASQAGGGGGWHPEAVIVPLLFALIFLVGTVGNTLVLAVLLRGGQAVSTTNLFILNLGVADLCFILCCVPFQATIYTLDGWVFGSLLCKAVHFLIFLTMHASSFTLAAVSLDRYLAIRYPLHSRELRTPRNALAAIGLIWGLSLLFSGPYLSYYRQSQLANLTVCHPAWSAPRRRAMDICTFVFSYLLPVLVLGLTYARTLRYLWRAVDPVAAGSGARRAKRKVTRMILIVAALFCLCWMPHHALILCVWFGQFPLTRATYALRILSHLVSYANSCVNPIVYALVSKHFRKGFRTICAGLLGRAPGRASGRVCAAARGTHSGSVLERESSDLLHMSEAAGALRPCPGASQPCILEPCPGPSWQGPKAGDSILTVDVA
S1P2 agonist: S1P2 (human) receptor agonism | O95136 | 97,000 compounds, 0.46% hits | S1P2-expressing cell line, agonist reporter read-out | activation, % at 4.5 µM | AID 729; in the data active = activation above about 16%;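 also: 0% = vehicle low control and 100% = maximal reference agonist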
GALR2 ag: activates the human galanin receptor 2. O43603. GALR2-expressing cells, agonist activation read-out. activation, % (concentration not given with the values). 140,000 compounds, 0.48% hits. AID 803; in the data active = activation above about 5%, passing the limit was not always enough;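 also: 0% = vehicle buffer wells and 100% = reference agonist at full effect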
GALR2 ag confirm: confirmation of human galanin receptor 2 (GALR2) agonists | 460 compounds, 10% hits | activation, % at 5.6 µM | shares compounds with GALR2 ag | GALR2-expressing cells, agonist activation; in the data active = activation above about 8.4%;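 also: 0% = buffer-only vehicle wells and 100% = full reference agonist response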
BLA activ ctr: beta-lactamase activation, GALR2 counterscreen | shares compounds with GALR2 ag | CHO NFAT-bla reporter, beta-lactamase FRET activation | 460 compounds, 10% hits | AID 865 | activation, % at 5.6 µM;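 active = activation above the screen-wide mean activation plus 3 SD, cut at about 8% in these data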;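 also: 0% = DMSO with PBS wells and 100% = thapsigargin positive control wells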
GALR2 blk conf: confirmation of human galanin receptor 2 (GALR2) antagonists | 480 compounds, 60% hits | inhibition, % at 4 µM | GALR2-expressing cells, antagonist mode, inhibition | shares compounds with GALR2 antag;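 also: cells stimulated with galanin at about its EC80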
BLA inhib ctr: beta-lactamase inhibition, GALR2 counterscreen | AID 867 | 480 compounds, 36% hits | inhibition, % at 4.2 µM | CHO NFAT-BLA reporter, beta-lactamase FRET, thapsigargin-stimulated | shares compounds with GALR2 antag;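 active = inhibition above the mean inhibition across tested compounds plus 3 SD, cut at about 27% in these data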;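 also: 0% = 500 nM thapsigargin stimulated wells and 100% = unstimulated BSA only wells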
Starred values were filed as active, the others as inactive; · = no result given. Rule as the data show it, unless noted: active = inhibition above about 27%; inactive = the rest.

SMILES	S1P2 blocker	GALR2 antag	S1P2 agonist	GALR2 ag	others
OCC12CO[C@@H]3c4ccccc4[C@H](OC1)N32 (stereo partly specified)	-18.9	2.2	-3.5	-2.3
COCCCn1c(N)c(C(=O)OCCOC)c2nc3ccccc3nc21	·	7.8	·	0.7
COc1ccc(Cn2c(N)c(C(=O)NCc3ccco3)c3nc4ccccc4nc32)cc1OC	-21.2	-8.9	7.0	2.4
COCCCNC(=O)c1c(NC(=O)c2ccco2)n(Cc2ccccc2)c2nc3ccccc3nc12	17.5	5.1	1.1	8.6	GALR2 ag confirm=2.1;BLA activ ctr=2.2
CC1(C)C[C@H]2C=C(C=O)[C@]3(C=O)C[C@]3(C)[C@H]2C1	·	55.5*	·	-2.2	GALR2 blk conf=91.9*;BLA inhib ctr=99.1*
COCCNC(=O)c1c(N)n(CCC(C)C)c2nc3ccccc3nc12	-33.7	-12.8	16.4*	15.9*
CN1CCN(c2c[nH]c(=O)[nH]c2=O)CC1	14.2	6.8	-4.7	-1.1
CN1/C(=C\C=C\C2=[N+](C)c3ccc4ccccc4c3C2(C)C)C(C)(C)c2ccccc21	94.9*	-50.8	-4.8	1.3
O=[N+]([O-])c1ccc(C2[C@H]3C(c4ccccc4)=NC4(CCCC4)N23)cc1 (stereo partly specified)	·	-12.6	·	0.5
Nc1c(C(=O)OCC2CCCO2)c2nc3ccccc3nc2n1Cc1cccs1 (stereo unspecified)	-11.2	15.3	0.9	0.4
O=c1[nH]c(=O)n(CCc2ccccc2)c(O)c1C=NCc1ccc2c(c1)OCO2	6.5	0.6	-1.4	-1.8
COc1cc(CN2CCN(c3cc(C)ccc3C)CC2)ccc1O	0.7	7.1	-7.4	48.5*	GALR2 ag confirm=-0.6;BLA activ ctr=-1.8
CSc1ncc(/C=C2/C(=O)NC(=O)N(c3ccc(C(C)C)cc3)C2=O)cn1	·	-2.4	·	5.1*
C[C@H]1CCC/C=C/C2C[C@H](O)CC2[C@H](O)/C=C/C(=O)O1 (stereo partly specified)	·	49.4*	·	-0.8
Nc1c(C(=O)NCc2ccco2)c2nc3ccccc3nc2n1CCN1CCCCC1	-1.0	-11.4	27.8*	7.5
CCn1nc(-c2ccccc2)nc2c(=O)n(C)c(=O)nc1-2	·	95.0*	·	3.8
CC(C)CCn1c(N)c(C(=O)NCc2cccs2)c2nc3ccccc3nc21	-27.1	0.1	14.9	2.9
O=C(c1ccccc1)C(CN1CCCC1)c1ccccc1 (stereo unspecified)	·	29.9*	·	0.8	GALR2 blk conf=28.9*;BLA inhib ctr=25.3
CCCCNC(=O)c1c(N)n(CCCOC)c2nc3ccccc3nc12	·	-15.0	·	9.4*	GALR2 ag confirm=4.3;BLA activ ctr=13.9*
CCCNC(=O)c1c(N)n(Cc2ccc3c(c2)OCO3)c2nc3ccccc3nc12	-5.0	-25.0	13.8	0.5
COc1cc2c(cc1OC)CN(c1ccc([N+](=O)[O-])c(C(F)(F)F)c1)CC2	·	-3.0	·	-0.1
COc1cc(OC)cc(-n2nc(C(=O)N3CCC4(CC3)OCCO4)c3ccccc3c2=O)c1	·	9.0	·	0.1
CCCNC(=O)c1c(N)n(Cc2ccco2)c2nc3ccccc3nc12	-24.2	-8.3	13.4	17.9*	GALR2 ag confirm=5.0;BLA activ ctr=11.1*
Cc1nc2c(=O)n(C)c(=O)nc-2n(C)n1	95.9*	100.1*	10.4	4.6	GALR2 blk conf=100.2*;BLA inhib ctr=100.4*
Nc1c(C(=O)NC2CCCC2)c2nc3ccccc3nc2n1CC1CCCO1 (stereo unspecified)	-56.4	-12.7	44.4*	32.5*
SMILES	S1P2 blocker	GALR2 antag	S1P2 agonist	GALR2 ag	others
Cc1ccc(S(=O)(=O)Cc2ccc(C(=O)N3CCC4(CC3)OCCO4)o2)cc1	-7.8	0.7	-3.5	-2.5
Cc1cccc(N2C(=O)NC(=O)/C(=C\c3cccn3-c3ccc(Cl)cc3)C2=O)c1	56.1*	7.7	-5.7	-0.6
COc1ccc(CCNCc2ccncc2)cc1	-10.3	-11.8	-0.2	-0.5
C1=C(CCNCc2ccccc2)CCCC1	-5.0	5.2	-2.4	1.2
Cc1cccnc1-n1c(C)nc2ccccc2c1=O	-30.0	-19.1	1.1	0.2
COC(=O)C1CN(C#N)N(c2ccc(Cl)cc2)C12c1ccccc1-c1ccccc12 (stereo unspecified)	78.5*	77.7*	-15.4	-3.1	GALR2 blk conf=87.2*;BLA inhib ctr=92.4*
Cc1ccc(NC2=NCCCS2)c(C)c1C	·	6.0	·	-0.1
COC1=CCC2([N+](=O)[O-])CN(C)CC1([N+](=O)[O-])C2 (stereo unspecified)	·	7.0	·	-0.8
CC(C)OCCCNC(=O)c1c(N)n(Cc2cccs2)c2nc3ccccc3nc12	·	-11.0	·	28.6*
O=P(O)(O)C12CC3CC(CC(C3)C1)C2	-4.9	1.8	-4.6	-2.9
CC12CN3C(O)C(C)(C1)CC(C)(C2)C3O (stereo unspecified)	-13.6	-3.3	-3.3	-3.4
Cc1ccc(C2=NC(C)(C)N3C2C3c2ccc([N+](=O)[O-])cc2)cc1 (stereo unspecified)	·	1.9	·	10.3*	GALR2 ag confirm=-0.7;BLA activ ctr=-2.1
CC(C)CNC(=O)c1c(N)n(Cc2ccco2)c2nc3ccccc3nc12	-65.0	-23.7	32.9*	16.6*
O=C1NC(=O)C(CCc2ccncc2)(c2ccccc2)C(=O)N1	11.5	-2.2	-3.9	-1.4
CC(C)OC(=O)c1c(N)n(Cc2ccco2)c2nc3ccccc3nc12	2.4	0.3	-0.8	0.7
CC(C)CCNC(=O)c1c(N)n(Cc2ccc3c(c2)OCO3)c2nc3ccccc3nc12	-97.8	-12.4	129.3*	9.6
CC(C)CNC(=O)c1c(N)n(Cc2ccc3c(c2)OCO3)c2nc3ccccc3nc12	-139.9	-37.4	66.6*	40.2*
Cc1cc(C)cc(N2C(=O)NC(=O)/C(=C/c3cccn3-c3ccc(Cl)cc3)C2=O)c1	·	-1.4	·	-0.9
CC1CCC/C=C/C2CC(O)CC2C(O)/C=C/C(=O)O1 (stereo unspecified)	4.2	45.6*	-0.9	-0.6	GALR2 blk conf=62.1*;BLA inhib ctr=18.4
